Laboratory results: PubChem BioAssay (EPA / NIEHS)
Results filed as inconclusive are left out. Active and inactive are the calls of the source. Rule for the calls, unless noted: active = hit-call score of the fitted dose curve at least 0.9, where 1 is the maximum; inactive = score below 0.9.

Columns and labels:
[1] = molecular target: Glucocorticoid receptor (Homo sapiens) (UniProt P04150); assay: ATG_GR_TRANS: Attagene TRANS-FACTORIAL HepG2 Assay for human Glucocorticoid Receptor (GR) (AID 2282978; active = hit-call score of the fitted dose curve at least 0.9, where 1 is the maximum;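 note: activators score as hits since higher reporter transcript over DMSO is fitted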); conditions: HepG2 Attagene TRANS GR reporter, mRNA transcription
Sequence of Glucocorticoid receptor (Homo sapiens) (P04150 whole entry, looked up, the tested form may be a part): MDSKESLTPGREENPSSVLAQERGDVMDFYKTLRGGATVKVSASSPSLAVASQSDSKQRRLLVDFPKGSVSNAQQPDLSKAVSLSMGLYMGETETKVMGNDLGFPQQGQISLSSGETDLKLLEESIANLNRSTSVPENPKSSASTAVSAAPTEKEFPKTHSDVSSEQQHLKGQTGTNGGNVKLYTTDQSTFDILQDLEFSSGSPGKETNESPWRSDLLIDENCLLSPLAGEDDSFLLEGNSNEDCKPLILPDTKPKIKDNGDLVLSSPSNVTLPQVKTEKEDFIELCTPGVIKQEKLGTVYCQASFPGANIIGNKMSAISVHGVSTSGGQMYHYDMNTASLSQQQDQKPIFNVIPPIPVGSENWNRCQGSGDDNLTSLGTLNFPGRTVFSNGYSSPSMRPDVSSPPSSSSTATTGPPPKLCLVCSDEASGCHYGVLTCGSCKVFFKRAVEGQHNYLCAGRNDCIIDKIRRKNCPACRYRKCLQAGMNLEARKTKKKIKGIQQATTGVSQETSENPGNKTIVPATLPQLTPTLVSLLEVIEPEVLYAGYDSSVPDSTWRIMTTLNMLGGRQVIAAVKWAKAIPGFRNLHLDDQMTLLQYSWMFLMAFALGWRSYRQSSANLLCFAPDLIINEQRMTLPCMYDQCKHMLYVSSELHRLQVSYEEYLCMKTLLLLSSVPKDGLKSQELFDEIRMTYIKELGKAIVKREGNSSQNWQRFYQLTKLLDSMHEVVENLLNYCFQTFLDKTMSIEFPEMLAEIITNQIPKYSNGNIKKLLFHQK
In short: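 Exogenous NR-GAL4 fusion activity was assessed through induced GAL4-UAS reporter transcripts in transfected human HepG2 cells, quantified after 24 h by RT-PCR and fluorescent capillary electrophoresis with DMSO as baseline.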

[2] = molecular target: Oxysterols receptor LXR-beta (Homo sapiens) (UniProt P55055); assay: ATG_LXRb_TRANS: Attagene TRANS-FACTORIAL HepG2 Assay for human Liver X Receptor beta (LXRb) (AID 2282981; active = hit-call score of the fitted dose curve at least 0.9, where 1 is the maximum); conditions: HepG2 Attagene TRANS GAL4-LXRb reporter, mRNA
Sequence of Oxysterols receptor LXR-beta (Homo sapiens) (P55055 whole entry, looked up, the tested form may be a part): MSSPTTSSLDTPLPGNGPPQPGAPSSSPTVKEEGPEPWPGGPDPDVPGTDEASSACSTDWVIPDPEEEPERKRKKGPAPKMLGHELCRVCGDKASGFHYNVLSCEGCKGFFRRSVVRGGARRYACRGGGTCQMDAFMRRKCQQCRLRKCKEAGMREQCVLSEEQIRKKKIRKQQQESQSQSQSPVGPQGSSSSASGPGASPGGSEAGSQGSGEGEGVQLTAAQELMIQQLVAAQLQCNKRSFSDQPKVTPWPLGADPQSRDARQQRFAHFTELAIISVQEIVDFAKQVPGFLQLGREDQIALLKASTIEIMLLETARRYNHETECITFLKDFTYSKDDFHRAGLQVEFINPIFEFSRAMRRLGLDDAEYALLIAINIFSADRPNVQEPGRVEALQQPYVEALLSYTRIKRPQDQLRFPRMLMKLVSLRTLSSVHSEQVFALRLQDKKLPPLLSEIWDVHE
In short: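 HepG2 cells transiently transfected with GAL4-UAS reporter units for chimeric NR-Gal4 proteins, dosed for 24 h. Reporter transcripts measured by RT-PCR and capillary electrophoresis; gain-of-signal fitting relative to DMSO.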

[3] = molecular target: Hepatocyte nuclear factor 4-alpha (Homo sapiens) (UniProt P41235); assay: ATG_HNF4a_TRANS: Attagene TRANS-FACTORIAL HepG2 Assay for human Hepatocyte Nuclear Factor 4 alpha (HNF4a) (AID 2282982; active = hit-call score of the fitted dose curve at least 0.9, where 1 is the maximum); conditions: HepG2 HNF4a transactivation reporter, mRNA readout
Sequence of Hepatocyte nuclear factor 4-alpha (Homo sapiens) (P41235 whole entry, looked up, the tested form may be a part): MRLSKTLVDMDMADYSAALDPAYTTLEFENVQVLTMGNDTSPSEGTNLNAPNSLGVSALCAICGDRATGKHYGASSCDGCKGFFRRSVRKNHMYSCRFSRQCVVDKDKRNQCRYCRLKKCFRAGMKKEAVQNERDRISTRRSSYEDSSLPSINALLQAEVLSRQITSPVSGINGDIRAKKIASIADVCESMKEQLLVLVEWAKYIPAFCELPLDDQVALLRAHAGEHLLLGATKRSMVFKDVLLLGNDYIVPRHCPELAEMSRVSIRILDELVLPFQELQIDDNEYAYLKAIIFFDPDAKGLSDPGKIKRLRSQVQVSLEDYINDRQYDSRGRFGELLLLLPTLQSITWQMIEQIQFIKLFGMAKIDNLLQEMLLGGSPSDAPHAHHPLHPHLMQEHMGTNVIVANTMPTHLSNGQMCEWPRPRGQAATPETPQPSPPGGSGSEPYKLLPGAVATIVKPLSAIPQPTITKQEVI
In short: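 HepG2 cells transiently transfected with HNF4a-Gal4 chimera and GAL4-UAS reporter units, dosed for 24 h. Reporter mRNA measured by RT-PCR, fluorescent primer extension and capillary electrophoresis; gain-of-signal fitted relative to DMSO.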

[4] = ATG_M_06_TRANS: Attagene TRANS-FACTORIAL HepG2 Assay for M06 Transcription Factor (Internal Marker) (AID 2282983; active = hit-call score of the fitted dose curve at least 0.9, where 1 is the maximum;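 note: reporter transcript level by RT-PCR then capillary electrophoresis fluorescence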); conditions: HepG2 Attagene TRANS M06 internal marker reporter
In short: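 HepG2 cells transiently transfected with multiplexed GAL4-UAS reporter transcription units; after 24 h compound exposure, reporter mRNA measured by RT-PCR, FAM-labelled primer extension, HpaI digestion and capillary electrophoresis. Gain-of-signal fitted versus DMSO baseline; background control readout.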

[5] = molecular target: Nuclear receptor subfamily 4 group A member 2 (Homo sapiens) (UniProt P43354); assay: ATG_NURR1_TRANS: Attagene TRANS-FACTORIAL HepG2 Assay for human Nuclear Receptor Related Protein 1 (NURR1) (AID 2282985; active = hit-call score of the fitted dose curve at least 0.9, where 1 is the maximum); conditions: HepG2 Attagene TRANS reporter, mRNA readout
Sequence of Nuclear receptor subfamily 4 group A member 2 (Homo sapiens) (P43354 whole entry, looked up, the tested form may be a part): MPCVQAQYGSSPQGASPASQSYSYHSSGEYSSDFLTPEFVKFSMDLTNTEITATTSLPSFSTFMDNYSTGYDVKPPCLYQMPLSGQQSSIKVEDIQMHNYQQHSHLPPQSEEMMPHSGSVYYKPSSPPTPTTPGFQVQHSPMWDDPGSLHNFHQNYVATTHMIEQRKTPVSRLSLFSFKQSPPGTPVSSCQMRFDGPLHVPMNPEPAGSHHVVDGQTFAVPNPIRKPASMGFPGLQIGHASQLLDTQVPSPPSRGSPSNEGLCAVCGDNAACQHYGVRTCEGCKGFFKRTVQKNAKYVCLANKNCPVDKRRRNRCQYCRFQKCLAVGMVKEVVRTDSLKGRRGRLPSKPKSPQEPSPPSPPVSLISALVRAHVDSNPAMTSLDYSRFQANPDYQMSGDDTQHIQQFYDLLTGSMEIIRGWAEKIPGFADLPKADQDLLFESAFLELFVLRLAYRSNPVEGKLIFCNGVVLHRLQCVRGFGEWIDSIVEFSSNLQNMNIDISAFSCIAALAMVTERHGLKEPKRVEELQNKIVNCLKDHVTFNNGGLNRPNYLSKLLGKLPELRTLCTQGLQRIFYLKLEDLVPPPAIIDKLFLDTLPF
In short: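 HepG2 cells transiently transfected with NURR1-Gal4 chimera and GAL4-UAS reporter units; after 24 hr compound exposure, reporter mRNA quantified by RT-PCR and capillary electrophoresis; gain of signal fitted against DMSO.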

[6] = molecular target: Transcriptional activator Myb (Homo sapiens) (UniProt P10242); assay: ATG_Myb_CIS: Attagene CIS-FACTORIAL HepG2 Assay for human Myeloblastosis (Myb) Proto-Oncogene Transcription Factor (AID 2282986); conditions: HepG2 Attagene CIS-FACTORIAL Myb reporter transcription; actives raise or lower the signal
Sequence of Transcriptional activator Myb (Homo sapiens) (P10242 whole entry, looked up): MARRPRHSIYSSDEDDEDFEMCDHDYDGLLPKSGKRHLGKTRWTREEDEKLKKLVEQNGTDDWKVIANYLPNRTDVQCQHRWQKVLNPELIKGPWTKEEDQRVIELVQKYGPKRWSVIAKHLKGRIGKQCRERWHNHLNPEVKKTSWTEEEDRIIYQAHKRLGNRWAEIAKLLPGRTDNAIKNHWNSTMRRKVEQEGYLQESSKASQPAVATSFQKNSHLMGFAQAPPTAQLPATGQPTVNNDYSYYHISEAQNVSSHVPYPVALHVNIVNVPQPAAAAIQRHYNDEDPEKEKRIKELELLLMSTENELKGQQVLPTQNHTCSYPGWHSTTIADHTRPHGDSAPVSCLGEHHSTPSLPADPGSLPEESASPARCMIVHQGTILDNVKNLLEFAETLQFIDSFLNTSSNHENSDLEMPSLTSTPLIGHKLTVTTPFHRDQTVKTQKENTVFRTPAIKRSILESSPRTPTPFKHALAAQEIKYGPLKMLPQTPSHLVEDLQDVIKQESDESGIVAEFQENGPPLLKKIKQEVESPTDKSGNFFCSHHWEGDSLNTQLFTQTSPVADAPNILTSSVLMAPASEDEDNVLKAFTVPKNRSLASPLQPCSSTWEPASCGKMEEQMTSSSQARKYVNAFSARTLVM
In short: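 In this HepG2 transient-transfection format, cis-regulated reporter mRNA is quantified 24 h post-dosing by RT-PCR with capillary electrophoresis, fitted bidirectionally to DMSO baseline.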

[7] = molecular target: Nuclear respiratory factor 1 (Homo sapiens) (UniProt Q16656); assay: ATG_NRF1_CIS: Attagene CIS-FACTORIAL HepG2 Assay for human Nuclear Respiratory Factor 1 (NRF1) Orphan Gene (AID 2282987); conditions: HepG2 NRF1 cis-element reporter, Attagene multiplex; actives raise or lower the signal
Sequence of Nuclear respiratory factor 1 (Homo sapiens) (Q16656 whole entry, looked up): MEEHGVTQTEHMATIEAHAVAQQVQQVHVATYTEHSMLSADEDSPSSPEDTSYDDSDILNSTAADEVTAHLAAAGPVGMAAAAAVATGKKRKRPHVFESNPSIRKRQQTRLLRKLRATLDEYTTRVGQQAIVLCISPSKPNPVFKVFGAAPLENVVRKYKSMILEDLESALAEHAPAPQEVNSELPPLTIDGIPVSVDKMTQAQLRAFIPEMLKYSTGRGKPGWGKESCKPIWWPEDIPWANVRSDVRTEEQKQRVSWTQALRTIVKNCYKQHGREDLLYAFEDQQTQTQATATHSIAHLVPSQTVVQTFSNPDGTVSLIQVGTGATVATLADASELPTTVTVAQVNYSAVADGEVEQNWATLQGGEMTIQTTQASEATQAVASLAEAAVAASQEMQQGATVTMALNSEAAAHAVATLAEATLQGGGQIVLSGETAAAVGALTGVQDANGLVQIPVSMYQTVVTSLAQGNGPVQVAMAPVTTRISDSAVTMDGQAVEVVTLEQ
In short: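 Using DMSO as baseline, gain- or loss-of-signal was fitted for reporter mRNA levels in HepG2 cells transiently transfected with cis-regulated reporter units. Samples were taken 24 h after dosing and read by RT-PCR with capillary electrophoresis.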

[8] = ATG_NFI_CIS: Attagene CIS-FACTORIAL HepG2 Assay for human Nuclear Factor I (NFI) (AID 2282989); conditions: HepG2 cis-regulatory reporter, NFI response element transcription; actives raise or lower the signal
In short: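 Endogenous TF activity in HepG2 cells transiently transfected with cis-element-driven multiplexed reporter units, read 24 h after dosing. Reporter mRNA quantified by RT-PCR, 6-FAM labelling, HpaI digestion and capillary electrophoresis; bidirectional fit versus DMSO.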

[9] = molecular target: Myc proto-oncogene protein (Homo sapiens) (UniProt P01106); assay: ATG_Myc_CIS: Attagene CIS-FACTORIAL HepG2 Assay for human Myelocytomatosis (Myc) Proto-Oncogene Transcription Factor (AID 2282990); conditions: HepG2, Attagene cis-reporter transcription factor activity; actives raise or lower the signal
Sequence of Myc proto-oncogene protein (Homo sapiens) (P01106 whole entry, looked up, the tested form may be a part): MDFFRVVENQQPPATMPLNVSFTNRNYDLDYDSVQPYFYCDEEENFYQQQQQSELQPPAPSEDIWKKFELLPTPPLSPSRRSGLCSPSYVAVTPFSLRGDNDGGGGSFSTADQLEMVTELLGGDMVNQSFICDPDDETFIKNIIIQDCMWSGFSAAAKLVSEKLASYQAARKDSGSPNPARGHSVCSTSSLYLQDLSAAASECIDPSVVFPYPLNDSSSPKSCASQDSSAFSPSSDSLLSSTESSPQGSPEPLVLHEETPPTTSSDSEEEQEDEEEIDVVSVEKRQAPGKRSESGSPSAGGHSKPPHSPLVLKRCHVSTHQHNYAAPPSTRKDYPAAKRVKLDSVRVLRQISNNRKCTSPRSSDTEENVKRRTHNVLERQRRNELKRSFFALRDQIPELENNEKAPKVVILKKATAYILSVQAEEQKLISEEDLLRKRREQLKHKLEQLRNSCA
In short: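 Fluorescence intensity of reporter-specific cDNA fragments, separated by capillary electrophoresis, gives the signal. Transfected HepG2 cells carrying cis-promoter reporter constructs are incubated with compound for 24 h; DMSO serves as baseline.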

[10] = ATG_NF_kB_CIS: Attagene CIS-FACTORIAL HepG2 Assay for human Nuclear Factor Kappa B (NF-kB) (AID 2282991); conditions: HepG2 Attagene cis-factorial NF-kB reporter mRNA; actives raise or lower the signal
In short: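 Endpoint from a 52-component multiplexed HepG2 reporter panel: cis-regulated transcription units transiently transfected, 24 h dosing, reporter mRNA quantified by RT-PCR and capillary electrophoresis, scored as increase or decrease against DMSO.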

[11] = ATG_NRF2_ARE_CIS: Attagene CIS-FACTORIAL HepG2 Assay for human Nuclear Factor Erythroid 2 Related Factor 2 (NFR2) response to Antioxidant Response Elements (ARE) (AID 2282992); conditions: HepG2 Attagene ARE/NRF2 reporter, transcription factor activity; actives raise or lower the signal;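 for AC50: reporter mRNA level measured by RT-PCR and capillary electrophoresis fluorescence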
In short: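 Multiplexed reporter mRNA profiling in HepG2 after a 24 h chemical exposure. Curves fitted in both directions relative to DMSO negative control.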

[12] = ATG_Oct_MLP_CIS: Attagene CIS-FACTORIAL HepG2 Assay for human Octamer-Binding Transcription Factor (Oct) (AID 2282993); conditions: HepG2 Attagene cis-factorial Oct reporter, mRNA; actives raise or lower the signal
In short: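 HepG2 cells transiently transfected with cis-element-driven reporter transcription units (endogenous TF activity); 24 h compound exposure. Reporter mRNA quantified by RT-PCR, 6-FAM labelling, HpaI digestion and capillary electrophoresis; bidirectional fit versus DMSO baseline.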

[13] = ATG_M_32_TRANS: Attagene TRANS-FACTORIAL HepG2 Assay for M32 Transcription Factor (Internal Marker) (AID 2282984; active = hit-call score of the fitted dose curve at least 0.9, where 1 is the maximum); conditions: HepG2 Attagene TRANS M32 internal marker reporter
In short: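 HepG2 cells transiently transfected with GAL4-UAS reporter units, dosed for 24 hours. Reporter mRNA quantified by RT-PCR, 6-FAM labelling, HpaI digestion and capillary electrophoresis; internal-marker signal fitted upward relative to DMSO.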

[14] = molecular target: Cellular tumor antigen p53 (Homo sapiens) (UniProt P04637); assay: ATG_p53_CIS: Attagene CIS-FACTORIAL HepG2 Assay for human p53 Transcription Factor (AID 2282994); conditions: HepG2 p53 cis-element reporter, Attagene mRNA; actives raise or lower the signal
Sequence of Cellular tumor antigen p53 (Homo sapiens) (P04637 whole entry, looked up): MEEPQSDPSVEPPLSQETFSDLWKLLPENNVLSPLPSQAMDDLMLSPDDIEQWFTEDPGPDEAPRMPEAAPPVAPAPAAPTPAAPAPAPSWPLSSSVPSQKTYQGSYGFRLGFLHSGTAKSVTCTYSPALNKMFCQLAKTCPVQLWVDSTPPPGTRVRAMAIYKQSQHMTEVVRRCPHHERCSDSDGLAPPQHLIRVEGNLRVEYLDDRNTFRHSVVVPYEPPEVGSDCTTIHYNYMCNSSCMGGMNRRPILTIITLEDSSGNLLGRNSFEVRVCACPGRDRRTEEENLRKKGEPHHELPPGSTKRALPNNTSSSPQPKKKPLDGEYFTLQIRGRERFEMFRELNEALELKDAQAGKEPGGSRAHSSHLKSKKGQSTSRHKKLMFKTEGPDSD
In short: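 Multiplexed reporter mRNA assay in human HepG2 liver cells; cis-regulated units report endogenous factor activity. Values come from bidirectional curve fitting against DMSO negative control after 24 h treatment.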

[15] = molecular target: Oxysterols receptor LXR-alpha (Homo sapiens) (UniProt Q13133); assay: ATG_LXRa_TRANS: Attagene TRANS-FACTORIAL HepG2 Assay for human Liver X Receptor alpha (LXRa) (AID 2282980; active = hit-call score of the fitted dose curve at least 0.9, where 1 is the maximum); conditions: HepG2 Attagene TRANS reporter, LXRa transactivation
Sequence of Oxysterols receptor LXR-alpha (Homo sapiens) (Q13133 whole entry, looked up, the tested form may be a part): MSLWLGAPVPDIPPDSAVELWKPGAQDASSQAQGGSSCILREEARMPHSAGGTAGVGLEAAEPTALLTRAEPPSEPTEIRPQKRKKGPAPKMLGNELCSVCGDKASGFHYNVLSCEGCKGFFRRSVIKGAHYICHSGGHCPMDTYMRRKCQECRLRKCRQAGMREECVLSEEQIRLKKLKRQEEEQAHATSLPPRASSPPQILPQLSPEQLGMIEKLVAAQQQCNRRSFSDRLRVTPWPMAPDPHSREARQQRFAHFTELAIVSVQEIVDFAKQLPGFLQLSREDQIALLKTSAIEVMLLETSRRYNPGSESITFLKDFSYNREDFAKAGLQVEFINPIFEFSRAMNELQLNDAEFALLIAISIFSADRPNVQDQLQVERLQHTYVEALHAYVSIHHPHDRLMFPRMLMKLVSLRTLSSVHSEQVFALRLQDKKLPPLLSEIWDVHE
In short: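 HepG2 cells were transiently transfected with multiplexed reporter units driven by chimeric LXRa–GAL4 fusion proteins, then dosed for 24 h. Reporter mRNA was quantified by RT-PCR, fluorescent labelling and capillary electrophoresis; gain of signal fitted against DMSO baseline.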

[16] = BSK_3C_uPAR: BioMAP Diversity Plus: 3C Assay for Urokinase-type plasminogen activator receptor (uPAR) Biomarker Activity (AID 2282998); conditions: BioMAP 3C HUVEC, uPAR biomarker ELISA; actives raise or lower the signal
In short: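 Primary human umbilical vein endothelial cells, 3C system; surface uPAR measured by ELISA 24 h after dosing. Cytotoxicity via SRB total protein in parallel cultures; bidirectional fit against DMSO.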

[17] = BSK_3C_VCAM1: BioMAP Diversity Plus: 3C Assay for Vascular cell adhesion molecule 1 (VCAM1) Biomarker Activity (AID 2282999); conditions: BioMAP 3C HUVEC, VCAM1 ELISA, cytokine-stimulated; actives raise or lower the signal
In short: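 Human umbilical vein endothelial cells (3C system), biomarker read by ELISA 24 h after dosing; bidirectional fit against DMSO baseline. Cytotoxicity tracked by SRB total-protein staining in parallel cultures at biomarker time.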

Measured: AC50

CC(C)N(c1ccccc1)C(C)C
not listed: [13] | [14] | [15] | [16] | [17]
inactive: all other assays above

CC/C=C\CCOC(C)OCC (centres undefined)
not listed: [2] | [4] | [10] | [15] | [16] | [17]
inactive: all other assays above

Cc1ccc(C(C)(C)O)cc1
not listed: [2] | [3] | [5] | [13] | [16] | [17]
inactive: all other assays above

C[C@H](CCC(=O)O)[C@H]1CC[C@H]2[C@@H]3CC[C@@H]4C[C@H](O)CC[C@]4(C)[C@H]3CC[C@]12C
inactive: [1] | [15] | [4] | [13] | [6] | [7] | [12]
active: [8] 100 µM | [9] 156 µM | [11] 45.4 µM | [14] 100 µM

CC(O)CN (centres undefined)
not listed: [3] | [4] | [14] | [16] | [17]
inactive: all other assays above

NC(=O)c1cnccn1
not listed: [3] | [13] | [15] | [16] | [17]
inactive: all other assays above

CCCCCCC(C)O (centres undefined)
not listed: [5] | [10] | [15] | [16] | [17]
inactive: all other assays above

[Cu+]
active: [11] 2.29 µM
not listed: [4] | [10] | [15] | [16] | [17]
inactive: all other assays above

CC1(C)[C@H](C=C(Cl)Cl)[C@H]1C(=O)OCc1cccc(Oc2ccccc2)c1
not listed: [2] | [5] | [6] | [10] | [13] | [15]
inactive: all other assays above
